Nine compounds from PubChem BioAssay (EPA / NIEHS) can be followed below.

Results filed as inconclusive are left out. Some structures have more than one record in an assay (separate samples or runs), and their calls can disagree. Activity calls are given as the source filed them. The calls were made as follows: active = hit-call score of the fitted dose curve at least 0.9, where 1 is the maximum; inconclusive = response in the unintended direction; inactive = score below 0.9.

The test system of this test is guinea pig Dopamine Transporter (DAT), gene 100714898. Put plainly: NVS_TR_gDAT: NovaScreen (NVS) Transporter Assay for guinea pig Dopamine Transporter (DAT) (AID 2283369).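 Also: active compounds lower bound radioligand signal relative to DMSO.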 Here is the method: NVS_TR_gDAT is a biochemical, single-readout assay that uses extracted gene-proteins from Guinea pig striatal membranes in a tissue-based cell-free assay. Measurements were taken 2 hours after chemical dosing in a 48-well plate.NVS_TR_gDAT is one of one assay component(s) measured or calculated from the NVS_TR_gDAT assay. It is designed to make measurements of radioligand binding, a form of binding reporter, as detected with scintillation counting signals by Filter-based radiodetection technology.Data from the assay component NVS_TR_gDAT was analyzed into 1 assay endpoint. This assay endpoint, NVS_TR_gDAT, was analyzed in the positive analysis fitting direction relative to DMSO as the negative control and baseline of activity. Using a type of binding reporter, loss-of-signal activity can be used to understand changes in the binding as they relate to the gene Slc6a3. Furthermore, this assay endpoint can be referred to as a primary readout, because the performed assay has only produced 1 assay endpoint. To generalize the intended target to other relatable targets, this assay endpoint is annotated to the transporter intended target family, where the subfamily is neurotransmitter transporter.
Binding assays used specific radioligands (tritiated, iodinated) with non-radioactive competitive displacement ligands in agonist or antagonist protocols (as indicated) and various reference compounds and inhibitors to titrate specific binding to receptors and transporters. Most enzyme assays (CYPs, kinases, phosphatases, proteases, HDACs) used recombinant protein and specific substrates (fluorescence mostly, some colorimetric and radioactive) and inhibitors, followed by a biochemical separation of substrate and product. All assays for the biochemical HTS were initially run in duplicate at a single concentration (10 uM for CYP450 assays and 25 uM for all others). Assay-chemical combinations meeting a pre-defined threshold (e.g., 30% inhibition and other criteria defined below) were then run in singleton concentration-response format with maximum concentration of 20 uM for CYPs and 50 uM for all others. Each assay was run with positive and negative controls, and concurrent controls on every plate. The follow-up (secondary) screen tested active chemical-pairs in concentration series, as well as a few additional assays not tested in the primary screen, some selected negative inactives, and several cases re-run in the concentration series for confirmatory purposes.
On to `C#CCOS(=O)OC1CCCCC1Oc1ccc(C(C)(C)C)cc1` (stereo unspecified), for which the AC50 was 15.6 µM (active).

In the case of `Fc1ccc(Oc2ccnc3cc(Cl)cc(Cl)c23)cc1`, the AC50 is 13.8 µM (active).

As for `CC1=C(C(=O)Nc2ccccc2)SCCO1`, the AC50 was 13.9 µM (active).

Consider `CCCCOC(=O)c1ccccc1C(=O)OCCCC`, for which the compound was called inactive and the AC50 is 19.5 µM (active).

For the compound `C=CCC1=C(C)C(OC(=O)C2C(C=C(C)C)C2(C)C)CC1=O` (stereo unspecified), the AC50 was 26.2 µM (active) and the outcome was inactive.

For the compound `COc1ccc(C(c2ccc(OC)cc2)C(Cl)(Cl)Cl)cc1`, the AC50 was 14 µM (active).

With `COC(=O)C(C)Oc1ccc(Oc2ccc(Cl)cc2Cl)cc1` (stereo unspecified), the compound was classed as inactive.

As for `C=CCC1=C(C)[C@@H](OC(=O)[C@@H]2[C@@H](C=C(C)C)C2(C)C)CC1=O`, the AC50 is 20.3 µM (active).

For the compound `CC1COC(Cn2cncn2)(c2ccc(Oc3ccc(Cl)cc3)cc2Cl)O1` (stereo unspecified), the AC50 is 12.3 µM (active).

Usually AC50 stands for the midpoint of the concentration-response curve, whichever way the signal moves.
